These results are taken from PMC4336329 (PLoS ONE, 2015).

About 14,000 (4.5%) of roughly 310,000 compounds showed an effect of 50% or more. Effects have a minus sign here. The entries come from a sample that favours strong results as a whole.
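Also: peak tail current of the secondary pulse compared with the same well before compound.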

Sequence of human ether-à-go-go-related gene (hERG) potassium channel (Q12809 whole entry, looked up): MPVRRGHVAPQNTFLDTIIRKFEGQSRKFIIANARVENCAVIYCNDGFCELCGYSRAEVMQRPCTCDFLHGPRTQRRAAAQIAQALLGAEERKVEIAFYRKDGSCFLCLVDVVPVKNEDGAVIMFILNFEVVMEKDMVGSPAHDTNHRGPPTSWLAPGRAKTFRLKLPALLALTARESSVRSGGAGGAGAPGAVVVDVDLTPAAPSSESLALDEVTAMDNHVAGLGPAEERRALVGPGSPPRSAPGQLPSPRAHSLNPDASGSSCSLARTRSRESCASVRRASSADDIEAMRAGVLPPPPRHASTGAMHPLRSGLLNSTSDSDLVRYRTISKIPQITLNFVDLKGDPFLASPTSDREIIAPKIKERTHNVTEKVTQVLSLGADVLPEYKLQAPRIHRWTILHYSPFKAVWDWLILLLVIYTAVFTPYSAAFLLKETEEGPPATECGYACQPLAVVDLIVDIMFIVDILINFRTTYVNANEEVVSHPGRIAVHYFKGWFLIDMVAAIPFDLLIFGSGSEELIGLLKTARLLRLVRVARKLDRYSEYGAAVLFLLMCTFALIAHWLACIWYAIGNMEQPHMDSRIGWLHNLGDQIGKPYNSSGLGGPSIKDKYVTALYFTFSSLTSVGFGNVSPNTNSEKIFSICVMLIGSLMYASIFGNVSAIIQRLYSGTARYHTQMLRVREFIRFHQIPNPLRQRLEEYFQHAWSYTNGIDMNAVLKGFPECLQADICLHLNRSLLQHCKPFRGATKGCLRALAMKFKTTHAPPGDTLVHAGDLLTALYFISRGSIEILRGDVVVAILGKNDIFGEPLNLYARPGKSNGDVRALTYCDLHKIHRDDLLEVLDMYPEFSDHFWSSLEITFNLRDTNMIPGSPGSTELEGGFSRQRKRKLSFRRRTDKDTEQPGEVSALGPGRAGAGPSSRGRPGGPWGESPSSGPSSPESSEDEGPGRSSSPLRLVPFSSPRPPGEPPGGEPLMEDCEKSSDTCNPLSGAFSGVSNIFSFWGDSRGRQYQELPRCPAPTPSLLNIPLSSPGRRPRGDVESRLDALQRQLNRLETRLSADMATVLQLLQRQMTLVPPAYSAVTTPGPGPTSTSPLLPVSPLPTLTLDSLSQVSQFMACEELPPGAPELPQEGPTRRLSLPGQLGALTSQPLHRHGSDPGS

This assay has as its target human ether-à-go-go-related gene (hERG) potassium channel (human, UniProt Q12809). As to the kind of experiment: primary screen, population patch clamp on CHO cells stably expressing hERG; higher = less effect of the substance.
Turning to `CCCCCCCCN1C(=O)N(C)C(N(O)C(=O)NC)C1(C)C` (stereo not drawn), the “hERG current change (%, negative = inhibition) at 10uM” value is 8.37%.
For `COc1ccccc1NC(=O)C1CCCN(S(=O)(=O)c2ccc(-n3cnnn3)cc2)C1` (stereo not drawn), the “hERG current change (%, negative = inhibition) at 10uM” value is -46.8%.
For `COc1cc2c(cc1OC)[C@H](C)N(C(=O)NCc1ccccc1)CC2`, the “hERG current change (%, negative = inhibition) at 10uM” value is on record as 5.78%.
The same measure for `CCN(CC)c1ccc(N=Cc2c(O)n(-c3ccc(Cl)cc3)c(=O)[nH]c2=O)cc1`: 14.5%; for `Cc1cc(NC(=O)c2cnn3cccnc23)no1`: -0.805%.
The same measure for `COC(=O)c1ccc(OCCOc2ccc(C(=O)OC)cc2)cc1`: -14.3%.
As for `CCc1cc(=O)oc2cc(C)cc(OCC(=O)NCCCn3ccnc3)c12`, the figure is -55.3%; as for `CCOC(=O)Cn1cc(C(=O)c2ccccc2F)c2ccccc21`, -71%.
Consider `C=C(C)C1Cc2nc(N)nc(C)c2C1` (stereo not drawn), for which the “hERG current change (%, negative = inhibition) at 10uM” value is on record as 10.8%.
`O=C1c2ccc(Cl)cc2S(=O)(=O)c2cccc(C(=O)N3CCN(c4ccc(Cl)cn4)CC3)c21`: the “hERG current change (%, negative = inhibition) at 10uM” value is listed as -39.9%.
As for `COc1ccc(CC2(CO)CCN(S(=O)(=O)N(C)C)CC2)cc1`, the figure is 9.82%; as for `O=C(C1CCCN1S(=O)(=O)c1cccc2nsnc12)N1CCCCC1` (stereo not drawn), 11%; as for `CCN1CCN(S(=O)(=O)c2ccc(Oc3ccccc3OC)cc2)CC1`, -15%.
In the case of `CCCc1cc(=O)oc2cc(C)cc(OC(C)C(=O)NCC(O)c3ccccc3)c12` (stereo not drawn), the “hERG current change (%, negative = inhibition) at 10uM” value is 7.42%.
As to `O=C(c1ccc(C#Cc2ccccc2)o1)N1CCN(c2ccccn2)CC1`, the “hERG current change (%, negative = inhibition) at 10uM” value is recorded as -6.76%.
Turning to `O=C(CSc1ncnc2ccccc12)NCc1ccc2c(c1)OCO2`, the “hERG current change (%, negative = inhibition) at 10uM” value amounted to -16.9%.
As for `CCCCc1ccc(NC(=O)CSc2nc(=O)n(CCN(C)C)c3c2CCC3)cc1`, the figure is -56.4%; as for `c1ccc(-c2noc(-c3ccc4ccccc4c3)n2)cc1`, 11.9%; as for `CC(=O)N1CCCc2cc(S(=O)(=O)N3CCCC(C(=O)Nc4ccccc4C)C3)ccc21` (stereo not drawn), 10.9%.
Consider `COc1ccc(OC)c(NC(=O)CN2CCC(C(=O)c3ccc(C)cc3)CC2)c1`, for which the “hERG current change (%, negative = inhibition) at 10uM” value is -17.7%.
As for `BrC(=C\c1ccccc1)/C=N/Nc1ccc2nncn2n1`, the figure is -21.6%; as for `Cc1cccc(CN2CCC(CNC(=O)Nc3ccc(F)c(Cl)c3)CC2)c1`, -74.9%; as for `O=C(CN1CCN(c2ccccn2)CC1)Nc1cccc(F)c1`, 5.56%.
Turning to `COc1cc(-c2nnc3sc(C4CCCCC4)nn23)cc(OC)c1OC`, the “hERG current change (%, negative = inhibition) at 10uM” value came out at -43.7%.
For `Cc1ccc(C)c(OCCCN2CCCC2)c1.O=C(O)C(=O)O`, the “hERG current change (%, negative = inhibition) at 10uM” value is given as -54.9%.
The same measure for `Nc1cc(-c2ccccc2)nn1Cc1ccc(Cl)cc1`: -19%; for `CCn1c(=S)sc2c(=O)n(-c3ccccc3)c(SC)nc21`: -11.2%.
As for `CCOC(=O)C1CCCN(S(=O)(=O)c2ccc(Br)c(OC)c2)C1` (stereo not drawn), the figure is -14.3%.
On to `CCN(CC)CCNC(=O)NC(=O)c1ccc(Cl)cc1`, for which the “hERG current change (%, negative = inhibition) at 10uM” value is -63%.
As for `CCOc1ccc(-n2nnc3c(=O)n(CC(=O)N4CCCc5ccccc54)cnc32)cc1`, the “hERG current change (%, negative = inhibition) at 10uM” value was -4.52%.
Take `CN(C)CCCn1c(=O)n(Cc2ccco2)c(=O)c2c3c(sc21)CCCCC3`: the “hERG current change (%, negative = inhibition) at 10uM” value is recorded as -71.1%.
As for `CC(C)Oc1cccc(C(=O)NC(=S)Nc2ccc3c4c(cccc24)CC3)c1`, the “hERG current change (%, negative = inhibition) at 10uM” value was found to be 14.9%.
As for `CN1CCSc2ccc(C(=O)NCc3cccc(Br)c3)cc21`, the figure is 0.343%; as for `O=C(Nc1ccc(Cl)cc1)N1CCN(c2ccc3nnc(-c4ccc(F)cc4)n3n2)CC1`, -28.3%.
The same measure for `COC(=O)c1sccc1NC(=O)c1cc(OC)c(OC)c(OC)c1`: 3.09%; for `c1ccc(CNCC2COc3ccccc3O2)cc1` (stereo not drawn): 8.17%.
With `CC(C)(C)c1ccc(-c2c(C#N)c(N)nc3c2CCCC3)s1`, the “hERG current change (%, negative = inhibition) at 10uM” value is reported as -0.863%.
As for `Cc1nc(N2CCN(S(=O)(=O)c3ccc(Br)cc3)CC2)c2c(C)c(C)sc2n1`, the figure is -10.7%; as for `CCC(=O)Nc1ccc(N2CCN(C(=O)c3cccs3)CC2)cc1`, -7.15%; as for `COc1ccc(C(=O)NC2CCN(C(=S)Nc3ccccc3)CC2)cc1`, 12.7%.
`COc1ccc(S(=O)(=O)N2CCN(C/C=C/c3ccccc3)CC2)cc1NC(C)=O`: the “hERG current change (%, negative = inhibition) at 10uM” value was -77.9%.
As to `Cc1cccc(Nc2nc(-c3c(C)nc4ccccn34)cs2)c1`, the “hERG current change (%, negative = inhibition) at 10uM” value was found to be 0.479%.
The same measure for `CCOc1cccc(C2/C(=C(/O)c3ccc4c(c3)CC(C)O4)C(=O)C(=O)N2CCN2CCOCC2)c1` (stereo not drawn): 14.7%.
On to `CCC(=O)Nc1sc2c(c1C(=O)OC)CCN(Cc1ccccc1)C2.Cl`, for which the “hERG current change (%, negative = inhibition) at 10uM” value is given as -62.9%.
For `COCCn1c(SCC(=O)Nc2cc(C(C)(C)C)nn2-c2ccccc2)nc2ccccc2c1=O`, the “hERG current change (%, negative = inhibition) at 10uM” value was -4.39%.
